Laboratory results reported in the supplement of paper PMC10981050.
Several values for one entry are separate records, joined by “and”; a condition that tells them apart may be missing. Identical values can stand only once. Counter-ions that a name gives are not always drawn.

Key:
Test in all cases: cell viability relative to vehicle control; higher = less cytotoxic
Conditions in all cases: 10 µM
K562 = tested on: K562
Method in brief: (§1)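 CRISPR-edited mutant clones and isogenic wild-type clones from four leukaemia lines were screened against Selleck bioactive, kinase and epigenetic probe libraries, with identity-inconsistent compounds excluded. Each compound was acoustically dispensed at a single 10 µM dose into 384-well plates holding 2000 cells in 50 µL medium per well. After 48 h the supernatant was removed and CellTiter-Glo luminescence was read. Viability was expressed as percent of the on-plate vehicle control and analysed in Genedata Screener.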

MARIMO = tested on: MARIMO
Method in brief: as §1

MOLM14 = tested on: MOLM14
Method in brief: as §1

OCI-AML2 = tested on: OCI-AML2
Method in brief: as §1

SMILES | cell viability (K562; SRSF2 genotype: SRSF2 P95H/wt) | cell viability (K562; SRSF2 genotype: SRSF2 wt/wt) [%] | cell viability (MARIMO; SRSF2 genotype: SRSF2 P95H/wt) [%] | cell viability (MARIMO; SRSF2 genotype: SRSF2 wt/wt) [%] | cell viability (MOLM14; SRSF2 genotype: SRSF2 P95H/wt) [%] | cell viability (MOLM14; SRSF2 genotype: SRSF2 wt/wt) [%] | cell viability (OCI-AML2; SRSF2 genotype: P95H/wt) [%] | cell viability (OCI-AML2; SRSF2 genotype: wt/wt) [%]
C[C@]12CC[C@H](O)CC1=CC[C@@H]1[C@@H]2CC[C@]2(C)C(=O)CC[C@@H]12 [Dehydroepiandrosterone (DHEA)] | 89.1% and 108% | 102 | 98.1 | 101 | 108 | 103 | 110 | 93.2
N#CC(C#N)=Cc1ccc(O)c(O)c1 [AG 18 (Tyrphostin 23)] | 86.3% and 84.4% | 80.7 | 78.4 | 79.8 | 81.5 | 86.5 | 78.8 | 82
CCc1c(C(=O)C(N)=O)c2c(OCC(=O)O)cccc2n1Cc1ccccc1 | 93.5% and 89.8% | 88.8 | 82.6 | 92 | 93.1 | 95.2 | 84 | 90.6
COc1cc(C)[nH]c(=O)c1CNC(=O)c1c(C)n([C@H](C)C2CCN(CC(F)(F)F)CC2)c2ccccc12 | 103% and 99% | 110 | 103 | 110 | 97.2 | 95.3 | 103 | 109
CNCC(=O)c1ccc(O)c(O)c1 [Adrenalone HCl] | 97.4% and 92.4% | 98.3 | 91.8 | 92.3 | 88.6 | 94 | 90.5 | 97.5
ClC(Cl)=C(c1ccc(Cl)cc1)c1ccc(Cl)cc1 | 103% and 96.8% | 106 | 89.6 | 99.1 | 96.8 | 105 | 100 | 108
COc1cc2c(cc1OC)[C@@H](Cc1ccc(O)c(Oc3cc4c(cc3OC)CCN(C)[C@@H]4Cc3ccc(O)cc3)c1)N(C)CC2.[O-][Cl+3]([O-])([O-])O [Liensinine perchlorate] | 76.2% and 65.4% | 65.4 | 55.5 | 66.8 | 50.4 | 56.1 | 51.5 | 45
COC1CC(OC2CCC3(C)C4CCC5(C)C(C6=CC(=O)OC6)CCC5(O)C4CCC3(O)C2)OC(C)C1OC1OC(CO)C(O)C(O)C1O (stereo not drawn) [Periplocin] | 8.96% and 10.7% | 11.7 | 11.5 | 4.97 | 3.28 | 0.9 | 1.16 | 4.41
NCC(O)c1ccc(O)cc1 (racemic) [(+,-)-Octopamine HCl] | 91.4% and 95.7% | 97.6 | 96.5 | 96.5 | 99.5 | 96.8 | 93.1 | 97.3
N#CC=C1C=CC(O)C(O)C1OC1OC(CO)C(O)C(O)C1O (stereo not drawn) [Lithospermoside] | 89.9% and 83.2% | 84.3 | 86.5 | 97.5 | 87.4 | 91.7 | 95 | 116
CN1CCN(c2nc3ccccc3nc2Cl)CC1 | 96.3% and 106% | 98.8 | 93.1 | 103 | 105 | 109 | 107 | 102
O=C(CBr)N1CC([N+](=O)[O-])([N+](=O)[O-])C1 | 86.2% and 82.7% | 81.4 | 85.5 | 101 | 88.6 | 88.7 | 94.3 | 114
OC1CC2CCC(C1)N2 (stereo not drawn) [Nortropine Hydrochloride] | 101% and 98.7% | 101 | 102 | 107 | 97.2 | 102 | 105 | 94.8
CC(=O)O[C@H]1C[C@@H]2CC[C@@H]3[C@H](CC[C@@]4(C)[C@H]3C[C@H]([N+]3(C)CCCCC3)[C@@H]4OC(C)=O)[C@@]2(C)C[C@@H]1[N+]1(C)CCCCC1 [Pancuronium dibromide] | 101% and 96.7% | 91.6 | 96 | 99.3 | 103 | 102 | 97.4 | 101
CC1=C[C@H]2Cc3[nH]c(=O)ccc3[C@]3(C1)NCCC[C@H]23 [Huperzine B] | 110% and 97% | 113 | 109 | 103 | 113 | 108 | 105 | 94.8
Nc1ncnc2c1ccn2[C@@H]1O[C@H](CO)[C@@H](O)[C@H]1O [Tubercidin] | 4.16% and 3.19% | 3.9 | 1.78 | 1.63 | 0.87 | 1.22 | 0.61 | 0.99
Cc1cc(C(C#N)c2ccc(Cl)cc2)c(Cl)cc1NC(=O)c1cc(I)cc(I)c1O (stereo not drawn) [Closantel] | 95% and 92.2% | 92.3 | 102 | 108 | 99 | 100 | 92.4 | 110
COc1cc([C@@H]2c3cc4c(cc3[C@@H](O)[C@H]3COC(=O)[C@H]23)OCO4)cc(OC)c1O [4'-Demethylepipodophyllotoxin] | 36.4% and 51% | 51.2 | 26.8 | 31.3 | 13.4 | 6.99 | 20.9 | 24.2
O=C1CC[C@@]2(O)[C@H]3Cc4ccc(O)c5c4[C@@]2(CCN3CC2CC2)[C@H]1O5 [Naltrexone HCl] | 98.5% and 105% | 97.7 | 98.8 | 103 | 99.9 | 103 | 106 | 99.8
CN(C)C(=O)Oc1ccc[n+](C)c1 [Pyridostigmine Bromide (Mestinon)] | 93.7% and 96.7% | 95.9 | 93.5 | 98.7 | 96.6 | 94.3 | 93.2 | 97
CN1C2CCC1CC(O)C2 (stereo not drawn) [Tropine] | 105% and 98.9% | 97.2 | 104 | 110 | 99.5 | 103 | 94.5 | 108

SMILES | cell viability (K562; SRSF2 genotype: SRSF2 P95H/wt) | cell viability (K562; SRSF2 genotype: SRSF2 wt/wt) [%] | cell viability (MARIMO; SRSF2 genotype: SRSF2 P95H/wt) [%] | cell viability (MARIMO; SRSF2 genotype: SRSF2 wt/wt) [%] | cell viability (MOLM14; SRSF2 genotype: SRSF2 P95H/wt) [%] | cell viability (MOLM14; SRSF2 genotype: SRSF2 wt/wt) [%] | cell viability (OCI-AML2; SRSF2 genotype: P95H/wt) [%] | cell viability (OCI-AML2; SRSF2 genotype: wt/wt) [%]
COc1cc([C@@H]2c3cc4c(cc3[C@H](O)[C@H]3COC(=O)[C@H]23)OCO4)cc(OC)c1O [4'-Demethylpodophyllotoxin] | 15.8% and 34.9% | 35.7 | 8.03 | 7.56 | 0.85 | 0.99 | 1.45 | 3.83
Cn1cc(C2=C(c3cn(C4CCN(Cc5ccccn5)CC4)c4ccccc34)C(=O)NC2=O)c2ccccc21 | 91.5% and 86.9% | 91.3 | 93 | 101 | 76.9 | 91.3 | 110 | 111
C/C(=C\c1csc(C)n1)[C@@H]1C[C@@H]2O[C@@H]2CCC[C@H](C)[C@H](O)[C@@H](C)C(=O)C(C)(C)[C@@H](O)CC(=O)O1 [Epothilone A] | 22.5% and 33% | 32.5 | 7.48 | 5.2 | 6.35 | 2.31 | 7.11 | 8.21
C/C(=C\c1csc(C)n1)[C@@H]1C[C@@H]2O[C@]2(C)CCC[C@H](C)[C@H](O)[C@@H](C)C(=O)C(C)(C)[C@@H](O)CC(=O)O1 [Patupilone (EPO906, Epothilone B)] | 29% and 37% | 39.4 | 7.88 | 6.51 | 8.36 | 2.95 | 6.03 | 11.7
CC(O)(CS(=O)(=O)c1ccc(F)cc1)C(=O)Nc1ccc(C#N)c(C(F)(F)F)c1 (stereo not drawn) [Bicalutamide (Casodex)] | 95.5% and 101% | 106 | 95.4 | 102 | 98.7 | 98.8 | 93.8 | 91.8
CC(=O)Nc1ccc(OC[C@](C)(O)C(=O)Nc2ccc([N+](=O)[O-])c(C(F)(F)F)c2)cc1 [Andarine (GTX-007)] | 103% and 99% | 107 | 98.4 | 105 | 106 | 105 | 97.1 | 95.8
COc1ccc(C(CN(C)C)C2(O)CCCCC2)cc1 (stereo not drawn) [Venlafaxine HCl] | 99.9% | 98.7 | 95.8 | 99.7 | 96.9 | 98.6 | 99.8 | 107
CC(C)c1ccc(CO)cc1 [4-Isopropylbenzyl Alcohol] | 107% and 98.3% | 97.1 | 99.9 | 110 | 102 | 105 | 87.7 | 97.4
CCC(COC(=O)c1cc(OC)c(OC)c(OC)c1)(c1ccccc1)N(C)C (stereo not drawn) [Trimebutine] | 94.7% and 99.7% | 97.2 | 87.4 | 109 | 97.9 | 104 | 92.5 | 97.8
CC[C@@H]1CN2CC[C@@]3(C(=O)Nc4ccccc43)[C@@H]2C[C@@H]1/C(=C\OC)C(=O)OC [Corynoxine] | 95.5% and 98.3% | 97.9 | 75.2 | 69.5 | 77.1 | 82.5 | 92.9 | 79.2
C=CC1CN2CCC1CC2C(O)c1ccnc2ccccc12 (stereo not drawn) [Cinchonine.cdx] | 98.1% and 107% | 102 | 105 | 105 | 95.8 | 104 | 120 | 99.7
CCN(C)C(=O)Oc1cccc([C@H](C)N(C)C)c1 [Rivastigmine tartrate (Exelon)] | 103% and 106% | 101 | 101 | 105 | 99.5 | 108 | 104 | 113
COc1cc2c(cc1OC)C(Cc1ccc(O)c(Oc3cc4c(cc3OC)CCN(C)C4Cc3ccc(O)cc3)c1)N(C)CC2.[O-][Cl+3]([O-])([O-])O (stereo not drawn) [Liensinine diperchlorate] | 87% and 79.8% | 77.4 | 64.6 | 76.3 | 61.7 | 77.2 | 63.7 | 63.7
c1csc(-c2ccc(-c3cccs3)s2)c1 [2,2':5',2''-Terthiophene] | 95.8% and 89.3% | 97.1 | 88.1 | 100 | 91.7 | 98.7 | 84.6 | 85.4
COc1cc(C(=O)O)cc(OC)c1OC [Gallic acid trimethyl ether] | 106% and 110% | 101 | 102 | 106 | 105 | 106 | 99.2 | 109
COc1cc(OC)c(OC)cc1C=O [Asaraldehyde (Asaronaldehyde)] | 110% and 107% | 106 | 100 | 114 | 110 | 105 | 102 | 105
C#C[C@]1(O)C=C[C@H]2[C@@H]3CCC4=CC(=O)CC[C@@H]4[C@H]3CC[C@@]21CC [Gestodene] | 94.9% and 97.5% | 95.4 | 90.9 | 97.2 | 94.2 | 97.1 | 99 | 94.8
C/C=C\c1cc(OC)c(OC)cc1OC [Beta-Asarone] | 106% and 104% | 104 | 98 | 102 | 104 | 104 | 104 | 105
O=C(CBr)c1ccc(O)cc1 [PTP Inhibitor I] | 106% and 101% | 107 | 103 | 104 | 97.2 | 108 | 104 | 103
COc1c(C)c(O)cc2[o+]c(-c3ccccc3)ccc12.[O-][Cl+3]([O-])([O-])[O-] [Dracohodin perochlorate] | 80.8% and 78.3% | 77.4 | 80.1 | 86.8 | 80.1 | 82.3 | 83.6 | 84.1
